Source: PubChem BioAssay (EPA / NIEHS)
The source made the active and inactive calls. How the source made its calls: active means hit-call score of the fitted dose curve at least 0.9, where 1 is the maximum; inactive means score below 0.9.

Read-out: HGF (gene 3082)
Experiment: LTEA_HepaRG_HGF: Life Technologies and Expression Analysis (LTEA) Assay for Hepatocyte Growth Facto (HGF) using HepaRG (AID 2283505)
Settings: mRNA level, 48 h; actives raise or lower the signal
How it was run: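 Gain or loss of HGF mRNA in human HepaRG liver cells after 48 h chemical exposure; eight concentrations up to 100 uM with 0.5% DMSO vehicle, quantified by TaqMan qRT-PCR.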

| SMILES | outcome |
| --- | --- |
| Cc1c(COC(=O)[C@@H]2[C@H](/C=C(\Cl)C(F)(F)F)C2(C)C)cccc1-c1ccccc1 | inactive |
| Nc1c(Cl)c(Cl)nc(C(=O)O)c1Cl | inactive |
| CC(C)NC(=O)N1CC(=O)N(c2cc(Cl)cc(Cl)c2)C1=O | inactive |
| Cn1c(-c2ccccc2)cc(-c2ccccc2)[n+]1C | inactive |
| CCOc1cc(C(C)(C)C)ccc1C1COC(c2c(F)cccc2F)=N1 (stereo not given) | inactive |
| O=C(Nc1ccccc1-c1ccc(Cl)cc1)c1cccnc1Cl | inactive |
| COP(=S)(OC)Oc1ccc([N+](=O)[O-])c(C)c1 | inactive |
| COP(=S)(OC)SCn1nnc2ccccc2c1=O | inactive |
| CNC(=O)N(C)c1nnc(C(C)(C)C)s1 | inactive |
| CC(C)C1(C)N=C(c2ncccc2C(=O)O)NC1=O (stereo not given) | inactive |
| Nc1c(Cl)c(F)nc(OCC(=O)O)c1Cl | inactive |
| Cc1cnc(C2=NC(C)(C(C)C)C(=O)N2)c(C(=O)O)c1 (stereo not given) | inactive |
| CS(=O)(=O)c1ccc(C(=O)C2C(=O)CCCC2=O)c([N+](=O)[O-])c1 | inactive |
| O=C(O)c1c(Cl)ccc2cc(Cl)cnc12 | inactive |
| COC(=O)NC(=S)Nc1ccccc1NC(=S)NC(=O)OC | inactive |
| CNC(=O)Oc1cccc2ccccc12 | inactive |
| COC(=O)N(C(=O)N1CO[C@@]2(C(=O)OC)Cc3cc(Cl)ccc3C2=N1)c1ccc(OC(F)(F)F)cc1 | inactive |
| CC(C)Oc1cccc(NC(=O)c2ccccc2C(F)(F)F)c1 | inactive |
| CCC(C)n1c(=O)[nH]c(C)c(Br)c1=O (stereo not given) | inactive |

Read-out: Insulin Like Growth Factor 1 (IGF1), IGF1 (gene 3479)
Experiment: LTEA_HepaRG_IGF1: Life Technologies and Expression Analysis (LTEA) Assay for Insulin Like Growth Factor 1 (IGF1) using HepaRG (AID 2283506)
Settings: mRNA level, 48 h; actives raise or lower the signal
How it was run: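 HepaRG, plated 48 h, then switched to serum-free induction media; test chemical 8-pt half-log from 100 uM (0.5% DMSO), duplicate, 48 h. Lysis in RLT, TaqMan qRT-PCR, norm. ACTB/GAPDH/POLR2A. Bidirectional fit vs DMSO.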

| SMILES | AC50 | outcome |
| --- | --- | --- |
| Cc1c(COC(=O)[C@@H]2[C@H](/C=C(\Cl)C(F)(F)F)C2(C)C)cccc1-c1ccccc1 | 34.7 µM (active) | – |
| Nc1c(Cl)c(Cl)nc(C(=O)O)c1Cl | – | inactive |
| CC(C)NC(=O)N1CC(=O)N(c2cc(Cl)cc(Cl)c2)C1=O | 3.79 µM (active) | – |
| Cn1c(-c2ccccc2)cc(-c2ccccc2)[n+]1C | 13.4 µM (active) | – |
| COC(=O)c1c(C(F)F)nc(C(F)(F)F)c(C2=NCCS2)c1CC(C)C | – | inactive |
| Clc1nc(Cl)nc(Nc2ccccc2Cl)n1 | – | inactive |
| COc1cc(OC)nc(NC(=O)NS(=O)(=O)c2ncccc2OCC(F)(F)F)n1 | – | inactive |
| Cc1cc(C)nc(Nc2ccccc2)n1 | – | inactive |
| O=c1n(Cl)c(=O)n(Cl)c(=O)n1Cl | – | inactive |
| CSC(=O)c1c(C(F)F)nc(C(F)(F)F)c(C(=O)SC)c1CC(C)C | 66 µM (active) | – |
| C=C(C)CN(CC)c1c([N+](=O)[O-])cc(C(F)(F)F)cc1[N+](=O)[O-] | – | inactive |
| CCOc1cc(C(C)(C)C)ccc1C1COC(c2c(F)cccc2F)=N1 (stereo not given) | 16.6 µM (active) | – |
| O=C(Nc1ccccc1-c1ccc(Cl)cc1)c1cccnc1Cl | 52.5 µM (active) | – |
| COP(=O)(OC)O/C(C)=C/C(=O)N(C)C | – | inactive |
| CC(C)Nc1nc(Cl)nc(NC(C)C)n1 | – | inactive |
| COP(=S)(OC)Oc1ccc([N+](=O)[O-])c(C)c1 | – | inactive |
| COP(=S)(OC)SCn1nnc2ccccc2c1=O | – | inactive |
| C=CCOC(=O)C(C)(C)OC(=O)c1cc(-n2c(=O)cc(C(F)(F)F)n(C)c2=O)ccc1Cl | – | inactive |

| SMILES | AC50 | outcome |
| --- | --- | --- |
| CNC(=O)N(C)c1nnc(C(C)(C)C)s1 | – | inactive |
| CCSC(=O)N1CCCCCC1 | – | inactive |
| CC(C)C1(C)N=C(c2ncccc2C(=O)O)NC1=O (stereo not given) | – | inactive |
| Nc1cnn(-c2ccccc2)c(=O)c1Cl | – | inactive |
| CC(C)N1C(=O)N(c2ccccc2)CSC1=NC(C)(C)C | 59.9 µM (active) | – |
| COC(=O)NS(=O)(=O)c1ccc(N)cc1 | – | inactive |
| Nc1c(Cl)c(F)nc(OCC(=O)O)c1Cl | – | inactive |
| Clc1cccc(C(Cl)(Cl)Cl)n1 | – | inactive |
| Cc1cnc(C2=NC(C)(C(C)C)C(=O)N2)c(C(=O)O)c1 (stereo not given) | – | inactive |
| CS(=O)(=O)c1ccc(C(=O)C2C(=O)CCCC2=O)c([N+](=O)[O-])c1 | – | inactive |
| O=C(O)c1c(Cl)ccc2cc(Cl)cnc12 | – | inactive |
| COC(=O)NC(=S)Nc1ccccc1NC(=S)NC(=O)OC | 29.9 µM (active) | – |
| CNC(=O)Oc1cccc2ccccc12 | – | inactive |
| COC(=O)N(C(=O)N1CO[C@@]2(C(=O)OC)Cc3cc(Cl)ccc3C2=N1)c1ccc(OC(F)(F)F)cc1 | 4.25 µM (active) | – |
| CC(C)Oc1cccc(NC(=O)c2ccccc2C(F)(F)F)c1 | 80.9 µM (active) | – |
| CN=C=S | – | inactive |
| CCC(C)n1c(=O)[nH]c(C)c(Br)c1=O (stereo not given) | 8.53 µM (active) | – |
| CO/N=C(/C1=NOCCO1)c1ccccc1Oc1ncnc(Oc2ccccc2Cl)c1F | 10.6 µM (active) | – |
